Pol beta inh: blocks human DNA polymerase beta activity; hit rate 1.3% among 340,000; P06746; AID 485314; Potency, µM (top dose mostly 114 µM), actives largely listed as inhibitors; Pol beta primer extension/strand displacement, fluorescence kinetic
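Human Pol beta at 10 nM; strand-displacement substrate 50 nM final. Compound exposure 15 min at room temperature before start, reaction 10 min at room temperature.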
Pol eta inh-1: blocks human DNA polymerase eta activity | Potency, µM (doses to about 114 µM), hits mostly inhibitors | recombinant Pol eta, fluorescent DNA replication assay | hit rate 1.2% among 390,000 | AID 588591 | Q9Y253
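Pol eta at 10 nM preincubated with compounds 15 min at room temperature; reaction started with fluorescent substrate (50 nM final) and read kinetically at 0 and 10 min.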
Pol kappa inh-1: inhibitors of human DNA polymerase kappa. Q9UBT6. purified Pol kappa, fluorescent DNA synthesis assay, 10 min. Potency, µM (doses to about 107 µM), hits mostly inhibitors. hit rate 0.53% among 400,000. AID 588579
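Here, compound and 10 nM enzyme are combined for 15 min at room temperature; adding 50 nM substrate (final) starts DNA synthesis, tracked by fluorescence at 0 and 10 min against buffer-only wells.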
POLI inh: blocks human DNA polymerase iota activity. Pol iota fluorescent replication assay, 10 min. Potency, µM (titrated, usually from 115 µM), most hits filed as inhibitors. hit rate 1% among 390,000. Q9UNA4. AID 588590
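Pol iota at 10 nM preincubated 15 min with compounds at room temperature; reaction started with fluorescent substrate, 50 nM final. Fluorescence read kinetically at 0 and 10 min; buffer-only wells as negative control.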
PI5P4Ka inh: blocks human PI5P4K alpha kinase activity; P48426; PI5P4Kalpha enzyme, ADP-Glo luminescence, 60 min; stronger effect = lower value; max response, %; hit rate 1.2% among 330,000; AID 652105; active = max response of -50% or lower; inconclusive = between -30% and -50%; inactive = -30% or higher; note: value at the top dose of about 77 µM
Target sequence (P48426 whole entry, looked up): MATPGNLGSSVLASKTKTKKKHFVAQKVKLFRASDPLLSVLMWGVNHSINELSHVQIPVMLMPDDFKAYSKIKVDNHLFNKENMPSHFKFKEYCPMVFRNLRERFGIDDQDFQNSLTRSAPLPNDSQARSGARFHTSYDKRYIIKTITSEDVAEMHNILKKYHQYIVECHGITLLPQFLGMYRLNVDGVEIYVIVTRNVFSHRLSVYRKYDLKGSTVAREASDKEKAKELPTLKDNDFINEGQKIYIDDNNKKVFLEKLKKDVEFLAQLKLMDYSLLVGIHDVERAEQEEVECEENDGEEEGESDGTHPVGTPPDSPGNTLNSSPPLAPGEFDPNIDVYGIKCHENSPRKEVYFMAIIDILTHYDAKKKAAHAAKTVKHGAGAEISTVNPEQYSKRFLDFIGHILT
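Controls without substrate or without enzyme flank wells where PI5P4Kalpha converts substrate using 5 microM ATP (final). Incubation lasts 60 minutes at room temperature; ADP formed is read by ADP-Glo luminescence.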
FEN1 inh-1: inhibitors of human flap endonuclease 1 | hit rate 0.35% among 390,000 | P39748 | Recombinant FEN1 flap cleavage, fluorescence, 15 min | Potency, µM (doses to about 114 µM), usual class: inhibitors; note: nearly all actives have a fitted effect of over 65% in size
Target sequence (P39748 whole entry, looked up): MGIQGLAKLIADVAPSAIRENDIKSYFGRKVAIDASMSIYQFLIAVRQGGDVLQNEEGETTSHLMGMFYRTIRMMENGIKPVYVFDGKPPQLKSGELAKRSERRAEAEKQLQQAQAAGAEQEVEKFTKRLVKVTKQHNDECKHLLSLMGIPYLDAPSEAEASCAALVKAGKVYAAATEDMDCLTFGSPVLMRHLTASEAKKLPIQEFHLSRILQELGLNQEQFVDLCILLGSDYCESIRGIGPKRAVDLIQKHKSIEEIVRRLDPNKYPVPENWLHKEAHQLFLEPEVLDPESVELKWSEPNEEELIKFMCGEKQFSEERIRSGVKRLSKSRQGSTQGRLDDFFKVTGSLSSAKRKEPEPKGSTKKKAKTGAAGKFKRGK
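Read-out was taken twice, immediately and after 15 min, following addition of 50 nM substrate to 10 nM FEN1 that had sat with test compound for 15 min at room temperature. Curves came from a four-parameter Hill model.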
Pol kappa inh-2: Pol kappa (human) inhibition, cherry-pick confirmation; hit rate 76% among 920; purified Pol-kappa, fluorescent strand-displacement substrate; shares compounds with Pol eta inh-1; AID 720501; Potency, µM, most hits filed as inhibitors
Pol eta inh-2: Pol eta (human) inhibition, cherry-pick confirmation; Potency, µM, usual class: inhibitors; hit rate 64% among 2,600; shares compounds with Pol eta inh-1; AID 720502; Pol eta primer extension, TAMRA/BHQ fluorescence, 10 min
FEN1 inh-2: FEN1 inhibition, cherry-pick retest; shares compounds with FEN1 inh-1; FEN1 flap cleavage, TAMRA/BHQ2 fluorogenic DNA substrate; Potency, µM, actives largely listed as inhibitors; hit rate 79% among 880; note: nearly all actives have a fitted effect of over 60% in size
ADP-Glo interf: counter-screen for PI5P4K inhibitors: ADP-Glo detection interference, no enzyme; AID 743285; ADP-Glo detection counter-screen, luciferase luminescence, no enzyme; shares compounds with PI5P4Ka inh; Potency, µM (doses to about 76.9 µM), usual class: inhibitors; 1,100 tested, under 10 active
Large screens that a line does not name were inactive (follow-up assays come after a bar, where shown). The list is not random: actives were taken first. Their share in the collection is about 2.8%. Unless noted, calls come from the whole dose curve; as a rule, active = well fitted curve in the direction sought with a large enough effect; inconclusive = small, poorly fitted or top-dose-only effect, or another doubt; inactive = no such curve, though single readings can be large; an effect the other way counts as inactive or inconclusive.

COc1ccc(-c2cn3c(n2)sc2cc(C(=O)NCCCN4CCCCCC4)ccc23)cc1	Pol eta inh-1 inconclusive (no result: PI5P4Ka inh) | Pol kappa inh-2 inconclusive | FEN1 inh-2 38
Cc1nnc(NC(=O)C(=O)c2cc(C)n(-c3ccc(C)c(C)c3)c2C)s1	none (no result: PI5P4Ka inh)
O=C(N/N=C/C=C/c1ccccc1)C(O)c1ccccc1 (stereo unspecified)	none (no result: Pol beta inh, PI5P4Ka inh)
O=c1cc(-c2ccc(O)cc2)oc2ccc3ccccc3c12	Pol eta inh-1 inconclusive, POLI inh 40µM, FEN1 inh-1 inconclusive (no result: Pol beta inh) | Pol kappa inh-2 inconclusive | FEN1 inh-2 inconclusive
Cc1nc(SCC(=O)N(CC(C)C)C2CCS(=O)(=O)C2)c(C#N)c(C)c1C (stereo unspecified)	none (no result: Pol beta inh)
Cc1nc(N)sc1-c1csc(Nc2cccc(C(=O)O)c2)n1	Pol beta inh inconclusive, Pol eta inh-1 40µM, Pol kappa inh-1 25µM, POLI inh 11µM, PI5P4Ka inh -52, FEN1 inh-1 inconclusive | Pol kappa inh-2 12 | Pol eta inh-2 48 | ADP-Glo interf inactive
Cc1ccc(-c2csc(NC(=O)c3ccno3)n2)cc1	Pol beta inh 14µM, Pol eta inh-1 45µM, POLI inh inconclusive, PI5P4Ka inh -53 | Pol eta inh-2 inconclusive | ADP-Glo interf inactive
Cc1csc(N=Cc2ccc([N+](=O)[O-])o2)n1	Pol eta inh-1 18µM, PI5P4Ka inh -82 (no result: Pol beta inh, Pol kappa inh-1, POLI inh, FEN1 inh-1) | Pol eta inh-2 inconclusive | FEN1 inh-2 30
CC1Cc2c([nH]c3ccccc23)C(=O)N1 (stereo unspecified)	none
Cc1ccc2nc(/C(C#N)=C/c3cn[nH]c3-c3ccc(F)cc3)[nH]c2c1	PI5P4Ka inh inconclusive
NC(=O)c1ccsc1NC(=O)c1ccc([N+](=O)[O-])o1	Pol eta inh-1 45µM, Pol kappa inh-1 79µM, POLI inh 50µM, PI5P4Ka inh -52, FEN1 inh-1 inconclusive (no result: Pol beta inh) | Pol eta inh-2 inconclusive | ADP-Glo interf inactive
COc1ccc(C(=O)N2CCC3(CC2)CN(C(=O)Nc2cccc(C#N)c2)C3)cc1	none (no result: Pol beta inh, Pol eta inh-1, POLI inh, PI5P4Ka inh, FEN1 inh-1)
O=[N+]([O-])c1cccc(/C([O-])=C(/C(=S)Nc2ccccc2)[n+]2ccccc2)c1	none
CC(C)(C)c1nnc(NS(=O)(=O)c2cc(Cl)ccc2Cl)s1	none
Cc1c(Cl)cccc1NC(=S)N1CCN(C(=O)C2CCCO2)CC1 (stereo unspecified)	none
Cc1ccc(NC(=O)C(C)OC(=O)c2cc(=O)[nH]c3ccccc23)cc1S(=O)(=O)N1CCOCC1 (stereo unspecified)	Pol eta inh-1 18µM, Pol kappa inh-1 89µM, POLI inh 25µM, PI5P4Ka inh -61 (no result: Pol beta inh) | Pol eta inh-2 inconclusive | ADP-Glo interf inactive
CCOc1ccc2nc(NC(=O)C34CC5CC(CC(NC(C)=O)(C5)C3)C4)sc2c1	none
CC(=O)OC[C@@H]1CN(Cc2ccccc2)C[C@H](n2cnc3c(NCC(C)C)ncnc32)O1	none (no result: Pol beta inh, Pol eta inh-1, Pol kappa inh-1, POLI inh, FEN1 inh-1)
Cc1cc(C(=O)OCC(=O)Nc2cc(S(=O)(=O)N3CCOCC3)ccc2Cl)c(C)o1	Pol beta inh inconclusive, POLI inh inconclusive | ADP-Glo interf inactive
Cc1sc2ncnc(NC(C)C(=O)O)c2c1C (stereo unspecified)	none (no result: PI5P4Ka inh) | ADP-Glo interf inactive
O=C(NCCCO)c1ccc2nc(-c3ccco3)c(-c3ccco3)nc2c1	Pol beta inh 28µM, Pol eta inh-1 7.9µM, Pol kappa inh-1 28µM, POLI inh 10µM, FEN1 inh-1 13µM | Pol kappa inh-2 19 | Pol eta inh-2 19 | FEN1 inh-2 67
CN(C)c1ccc2nc3ccc(=O)cc-3sc2c1	Pol eta inh-1 40µM, PI5P4Ka inh -73 (no result: Pol beta inh, Pol kappa inh-1, POLI inh, FEN1 inh-1) | Pol eta inh-2 inconclusive | FEN1 inh-2 43 | ADP-Glo interf inconclusive
COc1ccc(C(C(=O)NC2CCCC2)N(C(=O)c2snc(C(N)=O)c2N)c2cccc(O)c2)cc1 (stereo unspecified)	Pol beta inh 40µM, Pol eta inh-1 22µM, Pol kappa inh-1 79µM, POLI inh inconclusive, PI5P4Ka inh -55, FEN1 inh-1 inconclusive | Pol kappa inh-2 inconclusive | Pol eta inh-2 76 | ADP-Glo interf inactive
CN1/C(=C/c2cccc[n+]2CCO)Sc2ccccc21	Pol beta inh inconclusive
COc1cccc2cc(C(C)N(CCCN3CCOCC3)C(=O)Nc3ccccc3)oc12 (stereo unspecified)	none | ADP-Glo interf inactive
O=C(c1ccco1)N(CCC(c1ccccc1)c1ccco1)Cc1ccccc1 (stereo unspecified)	Pol beta inh 25µM, Pol eta inh-1 22µM, Pol kappa inh-1 79µM, POLI inh 28µM, PI5P4Ka inh -60 | Pol kappa inh-2 67 | Pol eta inh-2 inconclusive | ADP-Glo interf inactive
COc1cccc(CNC(=O)CN2c3cccc4cccc(c34)S2(=O)=O)c1	Pol eta inh-1 14µM, Pol kappa inh-1 inconclusive, POLI inh 45µM, PI5P4Ka inh -65 (no result: Pol beta inh) | Pol eta inh-2 inconclusive | ADP-Glo interf inactive
O=C1C(Nc2ccccc2)=C(N2CCCCC2)C(=O)c2ccccc21	Pol beta inh inconclusive, POLI inh inconclusive
Cc1ccc(-c2csc(NS(=O)(=O)c3cccc(F)c3)n2)o1	Pol eta inh-1 25µM, Pol kappa inh-1 inconclusive, POLI inh inconclusive, PI5P4Ka inh -68 (no result: Pol beta inh) | Pol eta inh-2 inconclusive | ADP-Glo interf inactive
O=C(O)c1cccc(Nc2ccc3nonc3c2[N+](=O)[O-])c1	none
O=C(O)c1cc(-c2ccc(-c3c(-c4ccc5c(c4)OCO5)noc3-c3ccsc3)cc2)nc2ccccc12	Pol eta inh-1 79µM, POLI inh inconclusive, PI5P4Ka inh -71 | Pol kappa inh-2 inconclusive | ADP-Glo interf inactive
O=C(CSc1nc(=O)n2cc(Cl)ccc2n1)Nc1ccc2c(c1)OCCO2	Pol eta inh-1 28µM, PI5P4Ka inh -54 (no result: Pol beta inh) | Pol eta inh-2 inconclusive | ADP-Glo interf inactive
Cc1ccc(C)c(-n2c3nc(=O)[nH]c(=O)c-3cc3cc([N+](=O)[O-])ccc32)c1	Pol beta inh 35µM, Pol eta inh-1 13µM, Pol kappa inh-1 inconclusive, POLI inh 20µM, PI5P4Ka inh -65, FEN1 inh-1 inconclusive | Pol eta inh-2 60 | ADP-Glo interf inactive
Cc1ccc(-n2c(O)c(C=Nc3ccccc3-c3n[nH]c(=S)[nH]c3=O)c3ccccc3c2=O)cc1C	Pol beta inh inconclusive, Pol eta inh-1 32µM, Pol kappa inh-1 inconclusive, POLI inh inconclusive, PI5P4Ka inh -81, FEN1 inh-1 50µM | Pol eta inh-2 inconclusive | FEN1 inh-2 67
